# Laboratory results reported in PubChem BioAssay.
# The source made the active and inactive calls.
# Tests used:
# [1] = test system: Human papillomavirus type 1a protein E7 (residues 44-93); experiment: HPV1a E7 fragment binders on microarrays, primary screen, biochemical, small-molecule microarray, residues 44-93, 635 nm fluorescence (AID 1108); settings: small-molecule microarray binding, fluorescence 635 nm; higher = more signal;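 further: E7 fragment applied at 1 µg/mL in TBST for 1 h at 4 C; score combines spot fluorescence with its signal to noise ratio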
# [2] = modulators of HCV replicon luciferase signal, primary screen, HCV replication inhibitor project, Huh7 cells, luciferase reporter (AID 1109); settings: 48 h, higher = more signal;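 further: huh7 hepatoma cells harbouring a luciferase neomycin HCV replicon reporter; luciferase luminescence as measure of HCV replicon replication; test concentration not given here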
# [3] = target: Left-right determination factor 2 (Homo sapiens) (UniProt O00292); experiment: LEFTY2 binders on small-molecule microarrays, primary screen, biochemical, small-molecule microarray, 635 nm fluorescence scan (AID 1110); settings: LEFTY2 binding, higher = more signal
# [4] = target: Calmodulin-1 (Homo sapiens) (UniProt P0DP23); experiment: CALM1 binders on microarrays, EGTA buffer, profiling panel, biochemical, small-molecule microarray, Cy5-labelled CALM1 (AID 1111); settings: Cy5-CALM1 binding fluorescence, higher = more signal;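 further: labelled calmodulin applied in Tris saline Tween buffer holding calcium plus EGTA and DTT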
# [5] = target: Calmodulin-1 (Homo sapiens) (UniProt P0DP23); experiment: calcium-bound CALM1 binders on microarrays, profiling panel, artefact control for SMM control-protein annotation, biochemical, small-molecule microarray, Cy5-labelled CALM1, plus calcium (AID 1112); settings: Cy5-CALM1 binding fluorescence, higher = more signal;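 further: score merges spot fluorescence with signal to noise from triplicate slides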
# [6] = small-molecule microarray binders of probe aWnt5a, primary screen, biochemical, biotinylated probe, 635/667 nm fluorescence (AID 1113); settings: higher = more signal;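 further: score merges 667 nm fluorescence intensity with signal-to-noise per printed feature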
# [7] = small-molecule microarray binders of probe aShh, primary screen, biochemical, biotinylated probe, 635/667 nm fluorescence (AID 1114); settings: higher = more signal;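 further: probe is biotin-labelled aShh protein from a stem cell growth factor screen; measures binding of labelled protein to compounds printed on the slide; score merges feature fluorescence at 667 nm with signal-to-noise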
# [8] = small-molecule microarray binders of probe aNog, primary screen, biochemical, biotinylated probe, 635/667 nm fluorescence (AID 1115); settings: higher = more signal;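 further: probe is biotinylated aNog protein used at 0.15 µg/mL for 1 h at 4 C; z-score combines 667 nm fluorescence of each spot with its signal to noise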
# [9] = target: Torsin-1A-interacting protein 1 (Homo sapiens) (UniProt Q5JTV8); experiment: LAP1 binders from COS7 cell lysate, primary screen, small-molecule microarray, 635/667 nm fluorescence (AID 1116); settings: COS7-hLAP1 lysate binding, 635 nm fluorescence, higher = more signal
# [10] = target: Alpha-bungarotoxin (Bungarus multicinctus) (UniProt P60615); experiment: alpha-bungarotoxin binders on microarray, profiling panel, artefact control for SMM control protein annotation, biochemical, small-molecule microarray, Alexa647 label, 635/667 nm fluorescence (AID 1117); settings: alpha-BTX-A647 binding fluorescence, higher = more signal
# Albumin (Bos taurus) = Albumin (Bos taurus) (UniProt P02769); experiment: bovine serum albumin binders on microarray, profiling panel, artefact control for SMM control protein annotation, biochemical, small-molecule microarray, Alexa647 label, 635/667 nm fluorescence (AID 1118); settings: BSA-A647 binding, fluorescence 635 nm, higher = more signal;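 further: score merges 667 nm emission intensity and signal-to-noise per printed compound spot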
# [11] = small-molecule microarray binders of probe aXIP, primary screen, biochemical, NeuroSMM set, 635/667 nm fluorescence (AID 1119); settings: higher = more signal, called active from +8 up or from −8 down;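 further: probe is the protein aXip251-270 applied at 1 µg/mL to compound-printed slides; binding of probe to printed compounds measured as 667 nm fluorescence plus signal to noise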
# [12] = small-molecule binders of probe aNOTCH3, primary screen, biochemical, small-molecule microarray, 635/667 nm fluorescence (AID 1120); settings: higher = more signal;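 further: probe is a biotin-tagged antibody raised against NOTCH3 rather than NOTCH3 protein; score merges spot fluorescence near 667 nm with spot signal to noise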
# [13] = small-molecule binders of probe aNOTCH2, primary screen, biochemical, small-molecule microarray, 635/667 nm fluorescence (AID 1121); settings: higher = more signal;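 further: score merges feature fluorescence read at 667 nm with its signal to noise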
# [14] = target: Carbonic anhydrase 2 (Homo sapiens) (UniProt P00918); experiment: CAII small-molecule binders, profiling panel, biochemical, small-molecule microarray, Alexa647-labelled CAII (AID 1122); settings: CAII-A647 binding fluorescence, higher = more signal
# [15] = COS7 lysate on small-molecule microarray, probe aHis, 635 nm (AID 1123); settings: COS7 cell lysate, fluorescence, higher = more signal;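 further: z-score combines 667nm fluorescence intensity with signal-to-noise per printed compound spot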
# [16] = compound binding in COS7 lysate, probe aLAP1, primary screen, cell lysate, small-molecule microarray (AID 1124); settings: probe aLAP1, fluorescence, higher = more signal;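 further: lysate comes from COS7 cells expressing LAP1 and is applied at 0.3 µg/mL; score merges spot fluorescence near 667 nm with signal-to-noise over triplicate slides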
# Sam68 (KHDRBS1) = experiment: Sam68 small-molecule binders, primary screen, biochemical, small-molecule microarray, 635 nm fluorescence (AID 1125); settings: small-molecule microarray binding, higher = more signal;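 further: score merges 667 nm channel intensity with signal to noise over triplicate slides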
# [17] = test system: Chordin-like protein 2 (CHRDL2); experiment: CHRDL2 small-molecule binders, primary screen, biochemical, small-molecule microarray, 635 nm fluorescence (AID 1126); settings: small-molecule microarray binding, fluorescence 635 nm; higher = more signal;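 further: printed compound slides probed with Chrdl2 protein at 4 µg/mL for 1 h at 4 C; score merges 667 nm emission intensity with signal to noise over three replicate slides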
# [18] = target: Concanavalin-A (Canavalia ensiformis) (UniProt P02866); experiment: ConA small-molecule binders, primary screen, artefact control for SMM control protein annotation, biochemical, small-molecule microarray, Alexa647 label, 635 nm (AID 1127); settings: ConA-A647 binding fluorescence, higher = more signal;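 further: z combines 667 nm emission intensity with signal-to-noise across three replicate slides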
# Concanavalin-A (Canavalia ensiformis), sequence (P02866 whole entry, looked up): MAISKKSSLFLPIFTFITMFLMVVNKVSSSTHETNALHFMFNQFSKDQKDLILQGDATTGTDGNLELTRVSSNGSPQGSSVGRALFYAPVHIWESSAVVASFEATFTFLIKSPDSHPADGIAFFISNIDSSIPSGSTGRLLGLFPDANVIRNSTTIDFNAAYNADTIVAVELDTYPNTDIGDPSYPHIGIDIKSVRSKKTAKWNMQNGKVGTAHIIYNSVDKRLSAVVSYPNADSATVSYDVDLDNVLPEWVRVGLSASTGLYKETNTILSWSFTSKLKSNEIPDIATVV
# Albumin (Bos taurus), sequence (P02769 whole entry, looked up): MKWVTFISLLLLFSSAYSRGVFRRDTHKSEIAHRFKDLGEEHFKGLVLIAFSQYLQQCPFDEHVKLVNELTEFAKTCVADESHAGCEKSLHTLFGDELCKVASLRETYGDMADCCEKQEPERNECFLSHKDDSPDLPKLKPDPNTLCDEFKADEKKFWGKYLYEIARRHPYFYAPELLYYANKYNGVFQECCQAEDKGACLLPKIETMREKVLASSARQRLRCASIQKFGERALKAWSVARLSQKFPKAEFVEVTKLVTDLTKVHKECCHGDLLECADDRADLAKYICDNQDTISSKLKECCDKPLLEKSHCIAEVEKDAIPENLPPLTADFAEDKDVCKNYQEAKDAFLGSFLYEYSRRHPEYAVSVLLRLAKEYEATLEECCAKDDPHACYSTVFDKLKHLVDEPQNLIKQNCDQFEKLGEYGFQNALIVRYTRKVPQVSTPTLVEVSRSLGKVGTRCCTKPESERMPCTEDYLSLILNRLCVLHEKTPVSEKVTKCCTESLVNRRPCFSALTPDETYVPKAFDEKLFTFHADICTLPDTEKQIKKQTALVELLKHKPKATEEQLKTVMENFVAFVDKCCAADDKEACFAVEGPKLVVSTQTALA
# Left-right determination factor 2 (Homo sapiens), sequence (O00292 whole entry, looked up): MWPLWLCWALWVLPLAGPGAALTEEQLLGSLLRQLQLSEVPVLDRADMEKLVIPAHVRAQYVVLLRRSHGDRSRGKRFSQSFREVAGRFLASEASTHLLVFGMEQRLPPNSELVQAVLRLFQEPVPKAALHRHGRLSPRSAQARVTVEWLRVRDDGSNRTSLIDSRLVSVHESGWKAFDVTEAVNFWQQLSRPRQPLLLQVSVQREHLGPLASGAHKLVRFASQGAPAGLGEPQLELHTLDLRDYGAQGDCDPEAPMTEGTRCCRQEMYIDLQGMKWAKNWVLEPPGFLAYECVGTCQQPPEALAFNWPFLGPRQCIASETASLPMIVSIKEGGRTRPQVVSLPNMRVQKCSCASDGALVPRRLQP
# Alpha-bungarotoxin (Bungarus multicinctus), sequence (P60615 whole entry, looked up): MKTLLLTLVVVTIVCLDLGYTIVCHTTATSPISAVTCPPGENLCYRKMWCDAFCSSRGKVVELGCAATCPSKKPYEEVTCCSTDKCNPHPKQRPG
# Torsin-1A-interacting protein 1 (Homo sapiens), sequence (Q5JTV8 whole entry, looked up): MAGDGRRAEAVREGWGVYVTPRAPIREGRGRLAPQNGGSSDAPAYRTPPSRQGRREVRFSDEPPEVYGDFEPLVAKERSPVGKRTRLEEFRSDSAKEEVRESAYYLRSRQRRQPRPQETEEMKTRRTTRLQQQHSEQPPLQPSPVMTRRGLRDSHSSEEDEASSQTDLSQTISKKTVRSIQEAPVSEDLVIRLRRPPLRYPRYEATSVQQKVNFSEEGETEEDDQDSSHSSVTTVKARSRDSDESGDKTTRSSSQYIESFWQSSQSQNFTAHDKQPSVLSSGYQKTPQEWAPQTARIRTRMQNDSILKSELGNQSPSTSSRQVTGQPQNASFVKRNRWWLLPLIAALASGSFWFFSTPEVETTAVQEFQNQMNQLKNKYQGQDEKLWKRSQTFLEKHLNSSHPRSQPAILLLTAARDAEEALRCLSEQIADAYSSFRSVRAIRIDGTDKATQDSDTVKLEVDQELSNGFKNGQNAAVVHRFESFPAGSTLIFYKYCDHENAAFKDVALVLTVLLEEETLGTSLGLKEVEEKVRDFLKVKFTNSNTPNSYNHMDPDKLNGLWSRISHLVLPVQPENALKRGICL
SMILES,composite z-score [1],z-score [2],composite z-score [3],composite z-score [4],composite z-score [5],composite z-score [6],composite z-score [7],composite z-score [8],composite z-score [9],composite z-score [10],composite z-score (Albumin (Bos taurus)),composite Z-score [11],composite z-score [12],composite z-score [13],composite z-score [14],composite z-score [15],composite z-score [16],composite z-score (Sam68 (KHDRBS1)),composite z-score [17],composite z-score [18]
CC(C)C(CO)N1C(=O)[C@@H]2[C@H]3C(=O)OCC=C[C@H]3OC23C=CCN(C(C)(C)C)C(=O)[C@@H]13 (stereo not given in full),-1.27,-0.425,-0.15,-0.907,-1.43,-0.204,0.0725,-0.133,-0.809,-0.0022,-0.0498,-0.343 (inactive),-0.252,-0.168,0.409,-0.843,-0.495,-1.41,-0.109,0.0282
CC(=O)n1cc(C(O)C2C=CC3C(=O)N(c4ccccc4)C(=O)C3N2Nc2ccc(C(C)C)cc2)c2ccccc21 (stereo not given),0.656,-0.909,-0.0688,2.53,1.38,-0.0394,0.0328,1.41,1.68,1.6,1.02,1.19 (inactive),0.328,0.08,0.433,2.87,0.503,1.29,0.0259,0.764
COc1ccc([Si](C)(C)[C@H]2[C@H](CCO)O[C@@]3(C(=O)N(Cc4ccccc4)c4ccc(N5CCOC5=O)cc43)[C@@H]2C)cc1,0.27,-4.13,0.28,0.284,0.299,-0.0239,0.0062,0.325,0.673,0.0997,0.711,-0.326 (inactive),0.0311,-0.149,0.299,0.644,-0.174,0.832,0.524,1.15
CO[C@H]1O[C@H](CO)[C@@H](OC(=O)CCc2ccccc2)[C@H](OC(=O)c2cc3ccccc3[nH]2)[C@H]1OC(=O)c1cc2ccccc2[nH]1,1.34,-3.2,0.817,1.65,0.193,0.055,-0.138,0.248,1.21,0.889,0.777,-0.134 (inactive),-0.0284,-0.223,0.68,0.78,-0.206,1.22,0.453,1.09
O=C(CS)NCCCCCNC(=O)[C@@H]1C[C@@H]2C(=O)N[C@@H](Cc3ccccc3)C(=O)N2[C@@H]1c1cccc(OCCO)c1,1.41,0.266,0.705,1.94,-0.0675,-0.302,-0.482,-0.458,1.08,1.54,-0.884,-0.32 (inactive),-0.638,-0.446,0.665,2.7,0.426,1.34,0.914,1.13
Cc1ccc(S[C@]2(C(=O)NC(C)C)CC(=O)N(Cc3ccccc3Cl)[C@@H]2c2ccc(CO)cc2)cc1,0.949,-1.81,-1.76,-0.142,0.214,-0.154,-0.0035,-0.429,0.98,1.07,0.29,0.0728 (inactive),-0.294,-0.146,0.717,0.634,0.542,-1.21,-1.85,-0.744
COc1ccc([Si](C)(C)[C@H]2[C@H](CC(=O)N3Cc4ccccc4C[C@H]3CO)O[C@@]3(C(=O)N(Cc4ccc(N5C(=O)c6cccc7cccc5c67)cc4)c4ccccc43)[C@@H]2C)cc1,1.3,-3.26,0.952,0.732,0.049,-0.124,-0.279,-0.49,1.65,0.609,0.502,0.858 (inactive),-0.0647,-0.207,0.376,0.822,0.295,1.3,1.13,1.08
C=C(COC)C(=O)CC[C@H](OC(C)=O)c1ccc(OCCO)cc1,0.159,-1.17,0.557,-0.2,-1.08,-0.0445,-0.0011,-0.0562,3.4,0.915,-0.0592,-0.308 (inactive),-0.0362,-0.0971,0.549,0.523,2.46,0.666,0.569,0.488
CCOC(=O)C[C@H]1[C@H](OC(=O)c2ccc(-c3ccccc3)cc2)[C@@H](NC(=O)CC(C)C)c2cc(OCCCO)ccc2N1C(=O)c1ccccc1,1.07,-1.96,0.0613,0.232,0.462,-0.0718,-0.2,-0.1,0.266,0.198,0.506,-0.221 (inactive),-0.0057,-0.124,0.108,0.806,-0.2,1.03,0.0549,0.27
NC(=O)[C@@H]1[C@H]2C(=O)O[C@H](c3ccccc3)[C@H](c3ccccc3)N2[C@H](c2ccc(OCCO)cc2)[C@@]12C(=O)Nc1ccc(C#CCCO)cc12,-1.04,-1.41,-0.483,1.09,0.209,0.0973,0.166,-0.329,0.628,1.13,0.629,0.238 (inactive),-0.12,-0.0681,0.407,0.661,0.959,0.837,-0.178,0.557
